From PubChem BioAssay
RTF Ca sens inh: cardiac RTF calcium desensitization; AID 493244; 340,000 tested, 0.12% active; inhibition, % at 7.15 µM; IANBD-labeled cardiac RTF, Ca2+ fluorescence;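 active = inhibition above the mean inhibition of all tested compounds plus 3 SD, cut at about 17% in these data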;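 note: assay run at fixed EC70 calcium of 1.6 mM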
TMEM16A act: mouse TMEM16A channel activation, primary screen; 340,000 tested, 0.3% active; HEK293 TMEM16A/YFP-H148Q/I152L, iodide quench fluorescence; active compounds read low; B-score at 10 µM; Q8BHY3;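 active = fluorescence-ratio B-score plate-corrected deviation score at least 3 library SD below zero, with starting fluorescence score within 5 deviations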;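 note: channel opened by trigger with iodide after compound preincubation; score built on the fluorescence ratio of max minus min over baseline; more negative score means more quench and so TMEM16A activation or potentiation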
Target sequence (Q8BHY3 whole entry, looked up): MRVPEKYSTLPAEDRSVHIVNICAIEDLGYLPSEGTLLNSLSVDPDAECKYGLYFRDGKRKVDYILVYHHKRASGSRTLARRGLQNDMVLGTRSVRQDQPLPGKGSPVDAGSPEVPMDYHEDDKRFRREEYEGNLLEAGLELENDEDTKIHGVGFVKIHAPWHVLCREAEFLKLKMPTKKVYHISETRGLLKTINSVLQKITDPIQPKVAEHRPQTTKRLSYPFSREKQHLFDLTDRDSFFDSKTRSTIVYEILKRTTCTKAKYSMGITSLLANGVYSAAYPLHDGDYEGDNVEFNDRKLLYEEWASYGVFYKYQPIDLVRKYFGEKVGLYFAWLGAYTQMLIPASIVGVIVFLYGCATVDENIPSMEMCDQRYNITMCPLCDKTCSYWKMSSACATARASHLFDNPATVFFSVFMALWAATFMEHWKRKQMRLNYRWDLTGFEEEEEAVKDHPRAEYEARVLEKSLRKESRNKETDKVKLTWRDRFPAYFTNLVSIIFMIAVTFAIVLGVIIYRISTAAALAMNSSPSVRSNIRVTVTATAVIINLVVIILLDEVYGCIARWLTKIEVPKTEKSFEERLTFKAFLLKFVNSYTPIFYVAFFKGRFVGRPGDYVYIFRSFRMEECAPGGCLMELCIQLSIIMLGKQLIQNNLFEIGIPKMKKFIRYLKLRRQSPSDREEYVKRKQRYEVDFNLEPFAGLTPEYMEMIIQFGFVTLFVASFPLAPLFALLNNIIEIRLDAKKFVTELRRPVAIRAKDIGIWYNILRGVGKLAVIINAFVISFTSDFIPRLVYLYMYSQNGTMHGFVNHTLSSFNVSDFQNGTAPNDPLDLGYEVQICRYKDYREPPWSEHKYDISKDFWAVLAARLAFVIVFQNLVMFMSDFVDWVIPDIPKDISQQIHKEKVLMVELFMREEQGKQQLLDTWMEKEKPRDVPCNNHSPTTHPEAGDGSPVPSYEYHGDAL
CRFBP-R2 agonist: CRF-BP/CRF-R2 complex agonism; HEK293 CRF-R2/CRF-BP, calcium dye fluorescence (FLIPR); percent of saturating CRF peptide response; activation, % at 13.2 µM; 350,000 tested, 0.46% active;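 active = activation of at least 50%, plus an integration ratio under a set limit after plate pattern correction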;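 note: plate controls were neutral control wells without compound for no effect and CRF at EC100 for full effect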
RTF Ca sens act: increases calcium sensitivity of human cardiac regulated thin filaments; P19429+P45379; IANBD-labeled TnC RTF fluorescence at EC20 calcium; 0% EC20 calcium, 100% full calcium; activation, % at 7.2 µM; 340,000 tested, 0.24% active; AID 493008;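 active = activation above the mean over all tested compounds plus 3 SD, cut at about 30% in these data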;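 note: rise in fluorescence read as greater calcium sensitivity of cardiac thin filaments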
TMEM16A inh: blocks the mouse calcium-activated chloride channel TMEM16A; Q8BHY3; HEK293 TMEM16A/YFP iodide influx fluorescence, ionomycin; normalized B-score (activity score, 25-100; higher = stronger inhibition) at 10 µM; 310,000 tested, 1.2% active; AID 588511;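 active = ratio plate-corrected score three or more library SD toward inhibition, starting fluorescence score within five deviations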;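 note: score derived from kinetic fluorescence span divided by baseline fluorescence per well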
CRFBP-R2 block: blocks CRF-induced signaling of the CRF-BP/CRF-R2 complex; HEK293 CRF-R2/CRF-BP, CRF-induced calcium fluorescence; inhibition, % at 11.8 µM; 350,000 tested, 0.59% active;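 active = inhibition of the ligand-induced calcium signal above about 50% at the single tested concentration, limit read from the data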
* hit, by the source's call; i = inactive; x = no result shown. The list is not random: actives were taken first. Their share in the collection is about 2.4%.

SMILES	RTF Ca sens inh	TMEM16A act	CRFBP-R2 agonist	RTF Ca sens act	TMEM16A inh	CRFBP-R2 block
CSc1ccc(S(=O)(=O)NCC(=O)OCC(=O)N(C)CC(=O)Nc2ccc(F)cc2)cc1[N+](=O)[O-]	-10	i	-2	5	x	3
O=C(O)/C=C1\NC(=O)c2ccccc21	-7	i	1	-4	i	2
COc1cccc(CSc2nnc(C(F)(F)F)n2Cc2ccc(F)cc2)c1	6	i	-2	2	i	64*
CCOc1ccc(N(CC(=O)NC2CCC(C)CC2)S(=O)(=O)c2c(C)noc2C)cc1 (stereo not drawn)	-5	i	1	2	i	62*
O=C1NC(=S)S/C1=C\c1coc2ccc(O)cc2c1=O	-9	i	-1	3	i	96*
COc1ccc(Cn2c(CCC(=O)Nc3ccccc3)nc3cccnc32)cc1	-11	i	0	0	i	-12
Cc1ccccc1-c1nn(-c2ccc(F)cc2F)cc1CNCCCN(C)C	-1	i	2	7	i	11
S=C(NCc1ccco1)N1CCN(c2nc(-c3ccccc3)cs2)CC1	-1	i	0	4	i	2
Cn1c(=O)oc2cc(S(=O)(=O)NCCC(=O)NC3CCCc4ccccc43)ccc21 (stereo not drawn)	-1	i	-1	2	i	-6
CC(C)(c1ccccc1)c1ccc(OCC(O)CNC2CCN(Cc3ccccc3)CC2)cc1 (stereo not drawn)	-1	i	13	-9	100*	-12
CN(C)c1ccc(/C=C/c2cc[n+](C)cc2)cc1	-41	i	33	47*	i	-68
O=C(Nc1ccccc1Cl)C1CCCN(c2ncnc3c2nc2n3CCCCC2)C1 (stereo not drawn)	3	i	-1	-5	i	-2
Cc1cc(N/N=C/c2ccc3c(c2)OCO3)nc2ccccc12	3	i	0	-7	i	-5
Cc1cc(C)cc(-n2c(C)cc(/C=C3\C(=N)N4N=C(CC(C)C)SC4=NC3=O)c2C)c1	4	i	60*	1	i	-20
C1CC(CN2CCOCC2)CN(Cc2nc(CC3CC3)no2)C1 (stereo not drawn)	8	i	-1	1	i	-5
CCOC(=O)C(C(=O)NCc1ccc(F)cc1)c1ncc(C(F)(F)F)cc1Cl (stereo not drawn)	1	i	-3	-2	i	-6
COc1ccccc1NC(=S)N1CCN(C/C=C/c2ccccc2)CC1	3	i	-3	-1	i	16
C#CCOCCOCCOCCNc1nc(N2CCN(C(=O)CCCCCCCCCCNC(=O)Cn3cc(CCCCCN)nn3)CC2)nc(N2CCN(C(=O)CCCCCCCCCCNC(=O)[C@H]([C@@H](C)CC)n3cc(CCCCN=C(N)N)nn3)CC2)n1	-3	-21*	31	-7	i	-110
COc1ccc(CCNC(=O)CCS(=O)(=O)c2ccc3c(c2)NC(=O)CO3)cc1OC	4	i	2	-6	i	-5
COc1ccc(CCN2CC(C(=O)N(C)CC(=O)Nc3ccc(F)c(F)c3F)CC2=O)cc1OC (stereo not drawn)	-2	i	1	-3	x	1
COC(=O)[C@]1(CC(C)C)N[C@H](c2ccc(-c3cccc(Cl)c3)cc2)[C@@H]2C(=O)N(C)C(=O)[C@@H]21	10	-8.6*	6	-6	i	-16
CCCCCCCN=CC1=C(O)CC(c2ccccc2)CC1=O (stereo not drawn)	-5	i	-1	7	i	-29
C=Cn1ccnc1CC(O)c1ccc(OC)cc1 (stereo not drawn)	-4	i	-2	7	i	3
COc1cc(/C=C2\S/C(=N/S(=O)(=O)c3ccc(C)cc3)NC2=O)c([N+](=O)[O-])cc1OC	-7	i	1	3	i	43
O=c1[nH][nH]cc1C=Nc1ccc(Cl)cc1	-1	i	-1	-6	i	72*
SMILES	RTF Ca sens inh	TMEM16A act	CRFBP-R2 agonist	RTF Ca sens act	TMEM16A inh	CRFBP-R2 block
NC(=O)c1cc([N+](=O)[O-])c(Cl)cc1NCc1cccnc1	-8	i	5	-7	i	-8
O=C1NN(c2ccccc2)C(=O)/C1=C\c1ccccc1OCC(=O)N1CCOCC1	-4	i	0	-2	25*	-18
COC(=O)c1sc2cc([N+](=O)[O-])cc(SCC(C)C)c2c1N	-25	i	55*	4	i	-156
N#C/C(=N\Nc1cccc([N+](=O)[O-])c1)C(=O)c1ccc(Br)cc1	-6	i	22	-8	25*	52*
O=c1c2ccccc2c(-c2ccc(O)cc2)nn1-c1cccc(C(F)(F)F)c1	0	i	1	0	i	57*
CN(C)S(=O)(=O)c1cccc(NC(=S)Nc2ccc(Cl)cc2Cl)c1	-2	i	-1	-2	i	-23
COc1ccccc1S(=O)(=O)N1CCn2cccc2C1C (stereo not drawn)	-3	i	2	6	x	103*
CS/C(=N\S(=O)(=O)c1cccs1)NC(=O)CSc1nc2ccccc2s1	-12	i	-4	2	100*	1
